The values that follow come from ChEMBL document CHEMBL1157539, “Thousands of chemical starting points for antimalarial lead identification” (Nature, 2010).

As a reminder, the Inhibition is the percentage by which the read-out fell short of the control. Higher therefore signals a response far below the control.

Type in all cases: functional
For assay [1], the system named is Plasmodium falciparum. In words: GSK_TCMDC: Inhibition of Plasmodium falciparum 3D7 in whole red blood cells, using parasite LDH activity as an index of growth. Test compounds present at 2uM.
For assay [2], the system named is Plasmodium falciparum. In words: GSK_TCMDC: Inhibition of Plasmodium falciparum Dd2 in whole red blood cells, using parasite LDH activity as an index of growth. Test compounds present at 2uM.
The next assay relates to HepG2. In words: GSK_TCMDC: Percent inhibition of human HepG2 cell line. Test compounds present at 10uM.

Consider `CCn1ncc2c(N3CCCC3=O)cc(C(=O)N[C@@H](Cc3ccccc3)[C@H](O)CNC(C)(C)c3cccc(OC)c3)cc21`, for which the Inhibition with Plasmodium falciparum [1] stood at 98%; in the assay with Plasmodium falciparum [2] it was 97%; with HepG2, 6%.

Turning to `CN(C)c1ccc(CN2CCC(NC(=O)c3ccc(-c4cccc(F)c4)s3)CC2)cc1.O=C(O)C(F)(F)F`, the Inhibition worked out at 91% with Plasmodium falciparum [1], 18% in the assay on Plasmodium falciparum [2] and 55% with HepG2.

On to `Cc1cccc2nc(-c3ccc(-c4cccc(CN5CCN(c6ccc(C#N)cn6)CC5)c4)s3)[nH]c12.O=C(O)C(F)(F)F`, for which the figures for the Inhibition with Plasmodium falciparum [1], with Plasmodium falciparum [2] and in the assay with HepG2 were 85%, 8% and 37%, respectively.

Turning to `O=C(COc1ccc(F)cc1)NC1CCN(c2ccnc3cc(Cl)ccc23)C1.O=C(O)C(F)(F)F` (configuration not stated), the Inhibition worked out at 100% in the assay with Plasmodium falciparum [1], 100% with Plasmodium falciparum [2] and 24% in the assay on HepG2.

As to `CC1(C)N=C(NC(=O)c2ccc([N+](=O)[O-])cc2)N=C(N)N1OCc1ccc2ccccc2c1`, the Inhibition in the assay on Plasmodium falciparum [1] is 95%; in the assay with Plasmodium falciparum [2], 78%; in the assay on HepG2 it was 64%.

As to `O=C(/C=C/c1ccc(Cl)c(Cl)c1)NCCCCCN1CCC(CCNC(=O)C2(c3ccc(Cl)cc3)CC2)CC1`, the Inhibition in the assay on Plasmodium falciparum [1] amounted to 91%; in the assay on Plasmodium falciparum [2], 16%; in the assay on HepG2 it was 96%.

In the case of `COCCOC(=O)C(=O)c1c(-c2ccccc2)c(-c2ccc(OC)c(OC)c2)c2c3cc(OC)c(OC)cc3ccn12`, the values for the Inhibition with Plasmodium falciparum [1], in the assay on Plasmodium falciparum [2] and in the assay on HepG2 were 100%, 100% and 4%, respectively.

For `COc1ccc(-c2ccc(NC(=O)c3cccc(Cl)c3)cc2)cc1CN1CCCC1.O=C(O)C(F)(F)F`, the Inhibition came to 100% in the assay with Plasmodium falciparum [1], 84% in the assay with Plasmodium falciparum [2] and 35% in the assay with HepG2.

On to `COc1ccc2nccc([C@@H](O)CN3CCC(NCc4ccc(OC)c(NC=O)c4)CC3)c2c1`, for which the Inhibition amounted to 97% in the assay with Plasmodium falciparum [1], 0% with Plasmodium falciparum [2] and 0% in the assay on HepG2.

As for `O=C(/C=C/c1ccc(C(F)(F)F)cc1)NCCCCCN1CCCN(C(=O)Nc2ccc(Cl)c(C(F)(F)F)c2)CC1`, the Inhibition worked out at 99% in the assay with Plasmodium falciparum [1], 31% in the assay on Plasmodium falciparum [2] and 64% in the assay on HepG2.

For the compound `CCN1CCCC1CN(Cc1ccc(-c2ccc(C(F)(F)F)cc2)cc1)C(=O)Cn1c(CCc2cccc(F)c2F)nc(=O)c2ccccc21.O=C(O)C(O)C(O)C(=O)O` (configuration not stated), the Inhibition with Plasmodium falciparum [1] is listed as 94%; in the assay with Plasmodium falciparum [2] it was 51%; in the assay with HepG2, 40%.

On to `COc1ccc(-c2cccc(NC(=O)c3ccc(C#N)cc3)c2)cc1CN1CCN(C)CC1.O=C(O)C(F)(F)F`, for which the Inhibition in the assay on Plasmodium falciparum [1] worked out at 93%; with Plasmodium falciparum [2], 2%; in the assay with HepG2 it was 24%.

Take `Clc1ccc(-c2ccc(CNCCCN3CCCC3)cc2)cc1`: the Inhibition with Plasmodium falciparum [1] was determined as 91%; in the assay on Plasmodium falciparum [2], 21%; in the assay on HepG2, 47%.

`CN(C)/C(=N/C(=N)NCc1ccc(Cl)c(Cl)c1)NCCCCCCN/C(=N\C(=N)NCc1ccc(Cl)c(Cl)c1)N(C)C`: the Inhibition is recorded as 93% in the assay with Plasmodium falciparum [1], 99% in the assay with Plasmodium falciparum [2] and 20% in the assay on HepG2.

Regarding `Cc1[nH]c(C)c(-c2ccc(-c3ccccc3Cl)nc2)c(=O)c1Cl`, the Inhibition worked out at 98% in the assay on Plasmodium falciparum [1], 97% in the assay with Plasmodium falciparum [2] and 0% with HepG2.

For `O=C(NCCc1ccccc1)N(Cc1ccccc1-c1ccc(CNC2CCCC2)cc1)C1CCN(Cc2ccccc2)CC1.O=C(O)C(F)(F)F`, the values for the Inhibition in the assay on Plasmodium falciparum [1], in the assay with Plasmodium falciparum [2] and in the assay with HepG2 were 96%, 95% and 96%, respectively.

For `CCc1cc(-c2onc(C)c2-c2cc3ccccc3o2)c(O)cc1OC`, the Inhibition is reported as 95% in the assay with Plasmodium falciparum [1], 33% in the assay on Plasmodium falciparum [2] and 48% with HepG2.

On to `CCCOc1ccc(NC(=O)c2cccs2)cc1Cl`, for which the Inhibition came out at 88% in the assay with Plasmodium falciparum [1], 86% with Plasmodium falciparum [2] and 1% in the assay on HepG2.

As to `O=C(NCc1cccnc1)C(c1cc2ccccc2o1)N1CCN(C(c2ccccc2)c2ccccc2)CC1` (configuration not stated), the Inhibition in the assay with Plasmodium falciparum [1] was 95%; in the assay with Plasmodium falciparum [2], 81%; in the assay with HepG2, 12%.

Regarding `CN1CC[C@@H](Oc2cc(C(=O)NCc3ccc(Cl)c(Cl)c3)ccc2C(F)(F)F)C1.Cl`, the Inhibition was determined as 88% in the assay on Plasmodium falciparum [1], 4% in the assay with Plasmodium falciparum [2] and 8% with HepG2.

With `CC(C)C[C@H](NC(=O)c1cc2ccccc2s1)C(=O)N[C@H]1CCN(Cc2ccc(OCCCN(C)C)c(Cl)c2)C1.O=C(O)C(F)(F)F`, the Inhibition in the assay on Plasmodium falciparum [1] is given as 100%; in the assay with Plasmodium falciparum [2], 89%; in the assay with HepG2 it was 83%.

Take `O=C(/C=C/c1ccc(Cl)c(Cl)c1)NCCCCCN1CCC(NC(=O)c2ccc(F)cc2)CC1`: the Inhibition with Plasmodium falciparum [1] was 100%; in the assay with Plasmodium falciparum [2], 13%; with HepG2 it was 14%.

On to `COc1ccc2[nH]cc(C3CCN(CCC4CCN(C(=O)/C=C/c5ccc(Cl)c(Cl)c5)CC4)CC3)c2c1`, for which the Inhibition in the assay with Plasmodium falciparum [1] amounted to 100%; in the assay with Plasmodium falciparum [2] it was 56%; in the assay on HepG2, 52%.

Take `CC(C)c1ccc(N2CCN(CCCCNC(=O)c3ccc(NC(=O)c4cc(Cl)cc(Cl)c4)cc3)CC2)cc1`: the results for the Inhibition in the assay with Plasmodium falciparum [1], in the assay on Plasmodium falciparum [2] and in the assay on HepG2 were 100%, 86% and 12%, respectively.

For the compound `COC(=O)c1cccc(NC(=O)NC2CCN(c3ccnc(NCc4ccc(F)cc4)n3)CC2)c1`, the Inhibition in the assay with Plasmodium falciparum [1] is recorded as 93%; in the assay with Plasmodium falciparum [2], 39%; with HepG2, 29%.

Turning to `Fc1cc(Cl)ccc1Nc1ccnc2cc(I)ccc12`, the Inhibition is 90% in the assay with Plasmodium falciparum [1], 10% in the assay on Plasmodium falciparum [2] and 11% in the assay with HepG2.

Regarding `Br.CCCCCCn1c2c(c(=N)c3c1CCC3)CCC2`, the Inhibition with Plasmodium falciparum [1] amounted to 97%; in the assay with Plasmodium falciparum [2], 83%; in the assay on HepG2, 32%.

In the case of `NC1CCN(c2nc(NCCc3ccc(O)cc3)nc(NCc3ccccc3-c3ccccc3)n2)CC1.O=C(O)C(F)(F)F`, the Inhibition in the assay on Plasmodium falciparum [1] worked out at 99%; in the assay on Plasmodium falciparum [2], 32%; in the assay on HepG2 it was 14%.

Regarding `CCCCN(CCCC)CCCCCCNc1c2ccccc2nc2ccccc12.Cl`, the Inhibition came out at 95% in the assay on Plasmodium falciparum [1], 87% in the assay on Plasmodium falciparum [2] and 49% in the assay with HepG2.
